From PubChem BioAssay AID743279 (National Center for Advancing Translational Sciences (NCATS), 2014) come the findings set out here.

In all, about 360,000 compounds went through this assay and about 17,000 (4.7%) were called active. Not shown: some 5% with an inconclusive outcome. This excerpt belongs to a sample that is enriched for actives. A number with no mark means an inactive call. No stated cut-off is given here; in the data, active means activity change below about -50%; inconclusive means mostly about -30% to -49%; inactive means weaker than that.
On the % scale 0 is the no-effect control and ±100 the full control effect.

This assay can be described thus: qHTS for Inhibitors of Inflammasome Signaling: IL-1-beta AlphaLISA Primary Screen. The note with it: THP-1 LPS/ATP IL-1B secretion, 16 h; at 57.5 µM, stronger effect = lower value. In a few lines:
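Secreted IL-1B measured by AlphaLISA bead assay after 16 h compound exposure of THP-1 cells; compounds (final up to 57.5 uM) added 1 h before LPS (250 ng/mL) and ATP (1.25 mM) stimulation; lower signal means less secretion.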
Background: qHTS replaces the single test concentration by a dilution series.
As to `CCOC(=O)C1CCCN(C(=O)c2ccc(N(C)C)cc2)CC1` (stereo unspecified), the activity change is 14.2%. The same measure for `O=C(Nc1ccccc1C(=O)N1CCOCC1)c1ccc(Cl)cc1`: 12.7%; for `Cc1nn(-c2ccccc2)c(-n2cccc2)c1C(=O)O`: 20.3%. The same measure for `O=S1(=O)C=C(SCCN2CCCC2)c2ccccc21`: -84.4% (active); for `C#CCOc1ccc(/C=C2/C(=O)NN(c3ccccc3)C2=O)cc1OC`: 11.3%; for `Cc1ccc(N2C(=O)SC(N(CC(=O)O)c3ccc(C)cc3)C2=O)cc1` (stereo unspecified): 18.1%. The same measure for `Cn1c(=O)[nH]c(=O)c2c1nc(NCCCn1ccnc1)n2Cc1cccc(Br)c1`: 58.2%; for `CC(C)(C)OC(=O)N1CCC(NC(=O)c2[nH]cnc2C(=O)N[C@@H](Cc2ccccc2)C(=O)OCc2ccccc2)CC1`: -58% (active).

Turning to `C[C@@H]1ON(C)[C@H]2C[C@H]3c4cc(N5CCN(C)CC5)ccc4CCN3C(=O)[C@@H]12`, the activity change was -12.3%. For `CC(C)(C)OC(=O)N(Cc1ccccc1)Cc1ccc(OCc2cccc(NC(=O)c3ccccc3)c2)cc1` the value was 9.51%. For `O=C(Nc1cccc(O)c1)c1ccc(C(=O)c2ccccc2)o1` the value was -53.4% (active); for `O=C(O)C(c1cccs1)C1(O)CCCCC1` (stereo unspecified), 5.75%; for `CCOCCCNC(=O)C1(O)c2cc(Br)ccc2NC(=O)N1c1ccc(C)c(C)c1` (stereo unspecified), 29.6%. Take `FC(F)(F)c1nc(-c2ccccc2)ncc1-c1nnnn1-c1ccccc1`: the activity change is -66.2% (active). The same measure for `COc1ccc(NS(=O)(=O)c2cc(NC(=O)CC(=O)c3ccc([N+](=O)[O-])cc3)ccc2C)cc1`: -19.6%. For `Cc1ccc(S(=O)(=O)NN=C2CC(C)(C)CC(=O)C2(C)C)cc1` the value was 0.854%; for `O=C(COC(=O)/C=C/c1ccc(Cl)cc1)NC1CCS(=O)(=O)C1` (stereo unspecified), 1.68%.

On to `COc1ccc(N2c3ccccc3CN(Cc3ccccc3)[C@@H](C)[C@H]2Cc2ccc(-c3ccccc3)cc2)cc1`, for which the activity change is 43%. The same measure for `CCc1nnc(NC(=O)CCC(=O)N2CCN(c3cc(C)ccc3C)CC2)s1`: 36.3%; for `CCOC(=O)C1=CCC(c2ccc(F)cc2)N(S(=O)(=O)c2ccc(C)cc2)C1` (stereo unspecified): 30.7%; for `CC(C)Nc1ncnc2c1ncn2[C@H]1CN(Cc2ccncc2)C[C@@H](CO)O1`: 22.2%. On to `CC(C)CC(=O)Nc1ccc(Cc2ccncc2)cc1`, for which the activity change is -7.35%.

Turning to `CC1(C(=O)NS(=O)(=O)c2ccccc2Cl)CCN1C(=O)c1cccc(F)c1` (stereo unspecified), the activity change is 22.3%. For the compound `O=C(CN1CCCCC1)N1c2ccccc2Sc2ccc(C(F)(F)F)cc21`, the activity change is -13.4%. The same measure for `COC(=O)[C@@]1(Cc2ccc(F)cc2)[C@H]2c3cc(C(=O)N4CCCC4)n(C[C@H](O)CO)c3C[C@H]2CN1C(=O)c1ccccc1`: -0.432%. The same measure for `O=C(CSC1=NCCS1)Nc1nc(-c2ccccc2)cs1`: -4.52%; for `CCN1CN(Cc2ccccc2)CNC1=S`: 0.299%.

With `CCc1nnc(NC(=O)c2cc(S(=O)(=O)N3CCN(CC)CC3)ccc2Cl)s1`, the activity change is 18.8%.

Consider `COc1cc(/C=C2\Oc3ccc(C#Cc4ccc(O)cc4)cc3C2=O)cc(OC)c1`, for which the activity change was -79.1% (active). The same measure for `CSc1ccc(CN2CCC2(C)C(=O)Nc2ccc(C)c(O)c2)cc1` (stereo unspecified): -13.3%. For `CCC(=O)N1CCC(C)(C(=O)Nc2cc(OC)c(OC)c(OC)c2)C1` (stereo unspecified) the value was 33.3%. The same measure for `O=C(CSc1ncn[nH]1)Nc1ccnc2ccccc12`: 11%.

Regarding `O=[N+]([O-])c1ccccc1OCCCCN1CCCCC1`, the activity change is 15.9%. For `Cc1cccc(-n2ncc(Cl)c(Cl)c2=O)c1` the value was -100% (active); for `C[C@H]1CN(c2ccc(Br)cc2)C(=O)[C@@H]1CC(=O)Nc1ccc(Br)cc1`, 3.7%. Take `COc1ccc(OCC(O)CNCCNc2nccc(C(F)(F)F)n2)cc1` (stereo unspecified): the activity change was -18.5%. The same measure for `CC(C)c1cc(C(=O)O)n[nH]1`: -10.8%. Regarding `CCOC(=O)C1(CCOc2ccccc2)CCN(Cc2ccc(C#CCCO)cc2)CC1`, the activity change was -57.7% (active). For `COc1cc(C(=O)OC(C)C(=O)NCC2CCCCC2)cc(NC(=O)c2ccco2)c1OC` (stereo unspecified) the value was -6.5%. For `CCCC[C@@H]1CN=C(N)N1CCCC` the value was 15.9%.

For `CC1=C(C(=O)N(C(C)C)C(C)C)CC(CC(=O)NCCCCc2ccccc2)C(=O)N1CCC1=CCCCC1` (stereo unspecified), the activity change is -59% (active). Consider `COc1ccc(C(=O)ON=C2c3ccccc3-c3ccccc32)cc1OC`, for which the activity change is 0%. On to `O=C(CSc1n[nH]c(=O)n1-c1ccccc1)Nc1ccccc1C(F)(F)F`, for which the activity change was 14.4%. The same measure for `Cc1nccn1-c1ccc(NC(=O)[C@H]2O[C@@H](n3ccc(=O)[nH]c3=O)[C@H](O)[C@@H]2O)cc1`: 20.2%. In the case of `Nc1nc2c(ncn2[C@@H]2O[C@H](CNCc3ccc(OCCCN4CCOCC4)cc3)[C@@H](O)[C@H]2O)c(=O)[nH]1`, the activity change is 16.8%. For `COc1ccc(NC(=O)N2CCC(Cc3ccccc3)CC2)cc1` the value was -50.3% (active); for `CC(C)(C)S(=O)(=O)N1Cc2cc(CO)cc(CCO)c2[C@H]1CCO`, 8.29%; for `Nc1nc(NCc2ccccc2)n(-c2ccccc2)n1`, 4.19%. The same measure for `O=C(NC1CCCCC1)c1ccc(-c2ccc(Cl)cc2)o1`: -76.5% (active). The same measure for `Cc1ccc(N2C(=O)C(CC(=O)Nc3cccc(F)c3)N(CCc3ccncc3)C2=O)cc1` (stereo unspecified): -0.0392%; for `O=c1c2ccccc2oc2nc(C3CCCCC3)n(Cc3ccco3)c(=O)c12`: -16.6%; for `CC(C)Cc1nnc(NC(=O)CCc2ccccc2)s1`: 8.78%. Regarding `O=C1/C(=C\c2ccc(O)cc2)CCC1CNc1ccc(Cl)cc1` (stereo unspecified), the activity change is -106% (active). The same measure for `C[C@@H]1CN([C@@H](C)CO)C(=O)c2c(c3ccccc3n2C)-c2ccccc2CO[C@H]1CN(C)C(=O)C1CC1`: 23%; for `CC(C)C[C@H]1CN([C@@H](Cc2ccccc2)CN2CCC[C@@H]2CN2C(=O)C(=O)NC[C@@H]2Cc2ccc(O)cc2)C(=O)C(=O)N1CCc1ccccc1`: 0%; for `CC1(C(=O)Nc2ccc3c(c2)OCCO3)CSCC(=O)N1CCOc1ccccc1` (stereo unspecified): -3.47%.
